The record followed here is article PMC4336329 (PLoS ONE, 2015).

Each structure is given as a SMILES string. The whole screen tested about 310,000 compounds, of which about 14,000 (4.5%) showed an effect of 50% or more. Effects have a minus sign here. The sample as a whole holds a higher share of strong results than the screen did.
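Also: peak tail current of the secondary pulse compared with the same well before compound.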

The target of this assay is human ether-à-go-go-related gene (hERG) potassium channel (human, UniProt Q12809). The assay is described as follows: primary screen, population patch clamp on CHO cells stably expressing hERG; higher = less effect of the substance.
Sequence of human ether-à-go-go-related gene (hERG) potassium channel (Q12809 whole entry, looked up): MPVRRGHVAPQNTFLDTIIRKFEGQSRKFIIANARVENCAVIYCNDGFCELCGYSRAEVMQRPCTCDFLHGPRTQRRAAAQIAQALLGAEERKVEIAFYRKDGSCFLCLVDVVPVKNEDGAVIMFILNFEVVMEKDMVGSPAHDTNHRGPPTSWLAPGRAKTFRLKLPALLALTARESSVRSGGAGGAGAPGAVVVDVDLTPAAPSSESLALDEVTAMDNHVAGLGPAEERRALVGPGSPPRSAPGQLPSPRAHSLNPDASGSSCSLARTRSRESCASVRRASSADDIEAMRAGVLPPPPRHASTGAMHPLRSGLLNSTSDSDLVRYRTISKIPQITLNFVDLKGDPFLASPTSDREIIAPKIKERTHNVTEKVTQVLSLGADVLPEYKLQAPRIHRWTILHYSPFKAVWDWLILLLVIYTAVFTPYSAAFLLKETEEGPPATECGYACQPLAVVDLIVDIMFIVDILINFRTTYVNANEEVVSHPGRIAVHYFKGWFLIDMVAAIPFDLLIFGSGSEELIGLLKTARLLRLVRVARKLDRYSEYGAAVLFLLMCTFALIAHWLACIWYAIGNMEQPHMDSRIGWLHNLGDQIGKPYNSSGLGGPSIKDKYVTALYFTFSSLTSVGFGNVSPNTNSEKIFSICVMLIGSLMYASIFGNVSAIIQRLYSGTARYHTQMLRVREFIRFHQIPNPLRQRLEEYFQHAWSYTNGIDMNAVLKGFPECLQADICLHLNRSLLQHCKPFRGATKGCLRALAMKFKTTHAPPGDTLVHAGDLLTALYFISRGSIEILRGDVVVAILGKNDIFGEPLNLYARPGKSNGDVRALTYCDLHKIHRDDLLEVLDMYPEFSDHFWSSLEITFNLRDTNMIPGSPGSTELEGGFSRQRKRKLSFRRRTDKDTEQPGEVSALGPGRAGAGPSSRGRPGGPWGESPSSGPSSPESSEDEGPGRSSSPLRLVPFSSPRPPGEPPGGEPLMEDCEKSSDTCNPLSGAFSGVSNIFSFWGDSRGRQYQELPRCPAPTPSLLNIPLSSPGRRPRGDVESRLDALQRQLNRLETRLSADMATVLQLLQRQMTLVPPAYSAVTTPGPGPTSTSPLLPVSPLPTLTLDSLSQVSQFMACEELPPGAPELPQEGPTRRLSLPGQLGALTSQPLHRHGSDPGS
Consider `CC(C)OCCCN(CC(O)c1ccccc1)CC(O)c1ccccc1.O=C(O)C(=O)O` (stereo not shown), for which the “hERG current change (%, negative = inhibition) at 10uM” value is on record as -10.1%.

Take `Cc1cccn2c(=O)c3cc(C(=O)NCc4ccco4)c(=N)n(CCc4ccccc4)c3nc12`: the “hERG current change (%, negative = inhibition) at 10uM” value is listed as -76.5%.

Regarding `C=CCn1c(NCc2ccc(OC)cc2)nc2ccccc21`, the “hERG current change (%, negative = inhibition) at 10uM” value is listed as -17.2%.

Consider `Cc1ccc(C)c(NC(=O)CN2C(=O)CNC2=O)c1`, for which the “hERG current change (%, negative = inhibition) at 10uM” value is given as 0.955%.

On to `CCN(CCn1cccn1)C(=O)C1CCC(=O)N(CCN2CCOCC2)C1` (stereo not shown), for which the “hERG current change (%, negative = inhibition) at 10uM” value is recorded as 6.14%.

In the case of `Cc1ccc2nc(Cl)c(/C=N/NC(=O)[C@H]3C[C@@H]3c3ccccc3)cc2c1`, the “hERG current change (%, negative = inhibition) at 10uM” value is recorded as 19.5%.

For `C=CCn1c(SCc2ccc(C(=O)NCCO)cc2)nc2sc(C)c(C)c2c1=O`, the “hERG current change (%, negative = inhibition) at 10uM” value is on record as -61.6%.

Take `CC1CCCN(CCS(=O)(=O)c2ccccc2)C1` (stereo not shown): the “hERG current change (%, negative = inhibition) at 10uM” value is listed as 3.59%.

Consider `O=C(/C=C/c1ccc(N2CCOCC2)cc1)c1ccccc1`, for which the “hERG current change (%, negative = inhibition) at 10uM” value is on record as -1.16%.

Regarding `CCCCc1cc(=O)oc2cc(C)cc(O)c12`, the “hERG current change (%, negative = inhibition) at 10uM” value is recorded as -17.2%.

`Cc1cc(C)c(C)c(S(=O)(=O)NCc2ccc(C(=O)N3CCN(C)CC3)cc2)c1C`: the “hERG current change (%, negative = inhibition) at 10uM” value is recorded as -4.7%.

Consider `O=C(NC(=S)NCc1cccnc1)c1cc2ccccc2o1`, for which the “hERG current change (%, negative = inhibition) at 10uM” value is given as 8.71%.

`COCc1ccc(C(=O)N2CCCC(Nc3ccc(C(C)C)cc3)C2)o1` (stereo not shown): the “hERG current change (%, negative = inhibition) at 10uM” value is given as -0.274%.

Turning to `O=C(CSc1ccc(F)cc1)N1CCC(c2nc3ccccc3s2)CC1`, the “hERG current change (%, negative = inhibition) at 10uM” value was -67.1%.

Consider `O=C(Nc1ccc(N2CCOCC2)c(Cl)c1)c1cc2ccccc2o1`, for which the “hERG current change (%, negative = inhibition) at 10uM” value is -36.1%.

Consider `O=C(O)/C=C/c1ccc2ccccc2n1`, for which the “hERG current change (%, negative = inhibition) at 10uM” value was 2.35%.

With `COc1ccc(CCNC(=S)N2CCN(S(=O)(=O)c3ccccc3F)CC2)cc1`, the “hERG current change (%, negative = inhibition) at 10uM” value came to -3.68%.

Regarding `CCOC(=O)C1CCCN(C(=O)c2cc(Nc3ccc(OC)c(OC)c3)nc3ccccc23)C1` (stereo not shown), the “hERG current change (%, negative = inhibition) at 10uM” value is -14.9%.

Consider `CCOc1ccc(NC(=O)Cn2c(=O)n(CCCC(=O)NC3CCN(Cc4ccccc4)CC3)c(=O)c3ccccc32)cc1`, for which the “hERG current change (%, negative = inhibition) at 10uM” value is -38%.

Turning to `CCS(=O)(=O)N1CCCC(C(=O)NC2CCC(C)CC2)C1` (stereo not shown), the “hERG current change (%, negative = inhibition) at 10uM” value was found to be 6.05%.

`O=C(CSc1ccc(-c2ccco2)nn1)c1ccc(F)cc1`: the “hERG current change (%, negative = inhibition) at 10uM” value was -25.8%.

Turning to `O=c1cc(-c2ccccc2)oc2ccccc12`, the “hERG current change (%, negative = inhibition) at 10uM” value is recorded as -4.17%.

Turning to `Cc1cc(C)c(OCCCCNCc2ccccc2)c(Cl)c1.O=C(O)C(=O)O`, the “hERG current change (%, negative = inhibition) at 10uM” value is -68.5%.

For `COc1ccc(-c2cn3c(C)c(C(=O)N4CCN(c5ccccc5F)CC4)sc3n2)cc1`, the “hERG current change (%, negative = inhibition) at 10uM” value was -29.8%.

For `O=C(COC(=O)c1cccnc1Nc1cccc(C(F)(F)F)c1)NC1CCS(=O)(=O)C1` (stereo not shown), the “hERG current change (%, negative = inhibition) at 10uM” value turned out to be -16.1%.

`Cc1ccc(S(=O)(=O)N2CCC(C(=O)N3CCN(c4ccccn4)CC3)CC2)cc1`: the “hERG current change (%, negative = inhibition) at 10uM” value was -19.4%.

With `Cc1cccc2cc(CN(Cc3ccccc3)C(=O)N(C)C)c(=O)[nH]c12`, the “hERG current change (%, negative = inhibition) at 10uM” value is recorded as -11.5%.

`CCN(CC)CCN(C(=O)Cn1nnc(-c2ccc(C)o2)n1)C(C(=O)NC(C)(C)C)c1cccs1` (stereo not shown): the “hERG current change (%, negative = inhibition) at 10uM” value is given as -41.6%.

As to `O=C(CN1CCN(c2ccccn2)CC1)Nc1ccc(F)cc1.O=C(O)C(=O)O`, the “hERG current change (%, negative = inhibition) at 10uM” value was -47.2%.

Regarding `O=c1c2ccccc2c(C=NCCc2ccccc2)c(O)n1Cc1ccccc1`, the “hERG current change (%, negative = inhibition) at 10uM” value is listed as -5.61%.

In the case of `C#CCOCCOCCOCCNc1nc(N2CCN(C(=O)CCCCCCCCCCNC(=O)Cn3cc(C[C@@H](C)O)nn3)CC2)nc(N2CCN(C(=O)CCCCCCCCCCNC(=O)[C@@H](CCSC)n3cc(CCO)nn3)CC2)n1`, the “hERG current change (%, negative = inhibition) at 10uM” value is 10.1%.

As for `Cc1cc(N2CCN(C)CC2)nc2ccc(NC(=O)c3ccccc3F)cc12`, the “hERG current change (%, negative = inhibition) at 10uM” value is listed as -58.4%.

On to `O=C(Nc1ccc2c(c1)OCO2)c1nn(-c2ccccc2)c(=O)c2ccccc12`, for which the “hERG current change (%, negative = inhibition) at 10uM” value is listed as 11%.

Take `COc1cc(C(=O)NCCOc2ccc(F)cc2)c(Br)c(OC)c1OC`: the “hERG current change (%, negative = inhibition) at 10uM” value is recorded as 3.42%.

Consider `CC(C)N(Cc1ccc(F)cc1)C(=O)c1cc2ccccc2oc1=O`, for which the “hERG current change (%, negative = inhibition) at 10uM” value was 19.5%.

As to `CC(NS(=O)(=O)c1ccc(CCC(=O)NCc2cccnc2)cc1)c1ccccc1` (stereo not shown), the “hERG current change (%, negative = inhibition) at 10uM” value is on record as -1.35%.

On to `COc1cccc(/C=N/NC(=O)CCNc2n[nH]c(=O)[nH]c2=O)c1OC`, for which the “hERG current change (%, negative = inhibition) at 10uM” value is listed as 15.9%.

Consider `COc1cccc(OCC(=O)N2CCC3(CC2)CC(=O)c2ccccc2O3)c1`, for which the “hERG current change (%, negative = inhibition) at 10uM” value is on record as -55.8%.

As to `COc1ccc(OC)c2[nH]c(=O)c(CCNC(=O)C(=O)c3c(C)[nH]c4ccccc34)cc12`, the “hERG current change (%, negative = inhibition) at 10uM” value is -1.04%.

On to `O=S(=O)(c1ccc(F)cc1)N1CCC(c2nc3ccccc3[nH]2)CC1`, for which the “hERG current change (%, negative = inhibition) at 10uM” value was determined as -2.46%.

As to `CCN(CC)c1ccc(C=C2C(=O)OC3(CCCCC3)OC2=O)cc1`, the “hERG current change (%, negative = inhibition) at 10uM” value is reported as 7.76%.

Turning to `Cc1nnc(NC(=O)c2ccc(S(=O)(=O)N3CCc4ccccc4C3)cc2)o1`, the “hERG current change (%, negative = inhibition) at 10uM” value is 8.81%.

Regarding `Cc1sc2ncnc(N/N=C/c3cccc(O)c3)c2c1C`, the “hERG current change (%, negative = inhibition) at 10uM” value was -61.9%.

In the case of `COc1ccc(OC)c(C2NC(=O)NC(C)=C2C(=O)Nc2ccc(C)cc2)c1` (stereo not shown), the “hERG current change (%, negative = inhibition) at 10uM” value was 5.98%.

With `Cc1cc(OCC(=O)Nc2ccc(CN3CCCCC3)cc2)ccc1Cl`, the “hERG current change (%, negative = inhibition) at 10uM” value was -73.9%.

On to `CC(C)[C@@H](C(=O)NC1CCN(Cc2ccccc2)CC1)N1C(=O)N2CCc3c([nH]c4ccccc34)[C@@]2(C)C1=O`, for which the “hERG current change (%, negative = inhibition) at 10uM” value is -74.6%.

Consider `CS(=O)(=O)N1CCC(C(=O)Nc2cccc(F)c2)CC1`, for which the “hERG current change (%, negative = inhibition) at 10uM” value came out at 15.2%.

For `O=S(=O)(c1ccc(Cl)cc1)N1CCC(O)(CN2CCN(Cc3ccccc3)CC2)CC1`, the “hERG current change (%, negative = inhibition) at 10uM” value was -75.8%.

As for `COc1ccccc1NC(=O)c1ccc(-n2cccn2)nc1`, the “hERG current change (%, negative = inhibition) at 10uM” value is 3.91%.

In the case of `Cc1ccc(OCCC(=O)OCC(=O)c2c(N)n(CC(C)C)c(=O)n(C)c2=O)cc1`, the “hERG current change (%, negative = inhibition) at 10uM” value is given as -71.9%.

Take `CCn1cc(-c2cc(C(F)(F)F)n3nc(C(=O)O)cc3n2)c(C)n1`: the “hERG current change (%, negative = inhibition) at 10uM” value is -8.81%.

For the compound `CN(C)CCCN(Cc1cc2cc3c(cc2[nH]c1=O)OCO3)C(=S)Nc1cccc(Cl)c1`, the “hERG current change (%, negative = inhibition) at 10uM” value stood at -45.7%.

For `COc1c(C)cc(C(=O)C2CCCN(Cc3ccccn3)C2)cc1C` (stereo not shown), the “hERG current change (%, negative = inhibition) at 10uM” value was -16.5%.

Regarding `C=CCNCCOc1c(C)cc(C)cc1Cl.O=C(O)C(=O)O`, the “hERG current change (%, negative = inhibition) at 10uM” value is on record as -21.2%.

In the case of `CCN(CC)S(=O)(=O)c1cccc(-c2nnc(SCC#N)n2Cc2ccccc2)c1`, the “hERG current change (%, negative = inhibition) at 10uM” value was -25.5%.
